This is an account of results in PubChem BioAssay (Tox21).

Assay [1] in a line: qHTS assay to identify small molecule antagonists of the estrogen related receptor (ERR) signaling pathway from Tox21 library - cell viability counter screen (AID 1224834). Also: nearly all actives have a fitted effect of over 30% in size. Also: potency is read from the fitted curve at half-maximal effect. The gist of the method:
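CellTiter-Fluor fluorescence, read after 30 min at 37 C, measures viability of ERR cells. Cells plated at 2,000/well and incubated 6 h before pin-tool compound addition, then exposed 17.5 hours at 37 C.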
(qHTS replaces the single test concentration by a dilution series.)

Assay [2] addresses Luciferin 4-monooxygenase (Photinus pyralis) (UniProt P08659). Put plainly: qHTS assay to identify small molecule inhibitors of firefly luciferase (AID 1224835). Also: nearly all actives have a fitted effect of over 25% in size. Also: potency is read from the fitted curve at half-maximal effect. The gist of the method:
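Biochemical qHTS: compounds run as interplate titrations against purified firefly enzyme, with D-luciferin and ATP each at its KM concentration. Light output recorded by CCD imaging.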

Assay [3] is described as follows: qHTS assay to identify small molecule agonists of the constitutive androstane receptor (CAR) signaling pathway - cell viability counter screen (AID 1224836). Also: nearly all actives have a fitted effect of over 45% in size. The gist of the method: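 Multiplexed viability check: HepG2-CYP2B6-hCAR cells, 15-point compound dosing, 0.75 uM PK11195 final, 23 h at 37 C, CellTiter-Fluor fluorescence.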
The nature of assay [4]: qHTS assay to identify small molecule antagonists of the constitutive androstane receptor (CAR) signaling pathway - cell viability counter screen (AID 1224837). Also: nearly all actives have a fitted effect of over 45% in size. The gist of the method:
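Cytotoxicity counter-screen: CellTiter-Fluor fluorescence after 23 h compound exposure (15-point qHTS) in double-stable HepG2-CYP2B6-hCAR cells, with 50 nM CITCO added.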

Assay [5] has as its target Nuclear receptor subfamily 1 group I member 3 (Homo sapiens) (UniProt Q14994). Kind of assay: qHTS assay to identify small molecule agonists of the constitutive androstane receptor (CAR) signaling pathway (AID 1224839). Also: nearly all actives have a fitted effect of over 15% in size. Also: potency is read from the fitted curve at half-maximal effect.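 As to activation: HepG2 cells stably carrying human CAR and a CYP2B6 luciferase reporter.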 The gist of the method:
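Using human hepatoma HepG2 cells engineered with hCAR and a CYP2B6-2.2kb reporter, 15-concentration compound series were incubated 24 h alongside PK11195 at 0.75 uM final, with luminescence quantified afterwards.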

The nature of assay [6]: qHTS assay to identify small molecule antagonists of the estrogen related receptor signaling pathway with the pleiotropic PPARgamma coactivator (PGC) from Tox21 10K library (AID 1224841; call rule not given here; also: actives are mostly falling curves and most rising ones were filed inactive; nearly all actives have a fitted effect of over 50% in size; also: potency is read from the fitted curve at half-maximal effect). The gist of the method:
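Luminescence (One-Glo, 30 min at room temperature) after 18 h compound treatment at 37 C of PGC/ERR reporter cells plated at 2,000 cells/well and settled 6 h beforehand.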

Assay [7] in a line: qHTS assay to identify small molecule agonists of the estrogen related receptor signaling pathway with the pleiotropic PPARgamma coactivator (PGC) from Tox21 10K library (AID 1224842). Also: nearly all actives have a fitted effect of over 15% in size. The gist of the method:
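PGC/ERR reporter cell line, 2,000 cells per well, incubated 6 h at 37 C before 23 nL compound in DMSO was added. After 18 h at 37 C, One-Glo luminescence read following 30 min at room temperature.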

The nature of assay [8]: qHTS assay to identify small molecule agonists of the hypoxia (HIF-1) signaling pathway - cell viability counter screen (AID 1224844; calls by dose curve; also: nearly all actives have a fitted effect of over 50% in size). The gist of the method:
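Cytotoxicity measured by CellTiter-Glo ATP luminescence in the wells also read for beta-lactamase signal. Cells were HRE-bla ME-180 (2,000/well, 0.5% dialyzed FBS), exposed to compounds for 17 h at 37C.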

Assay [9] in a line: qHTS assay to identify small molecule agonists of H2AX (AID 1224845; active = well fitted activation curve with a large enough effect in the signal ratio in the repeat runs, not every such curve was filed as active; the % refers to the signal ratio). The gist of the method: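 Wild-type CHO-K1 cells, plated overnight, exposed 3hr at 37C to 15 concentrations (0.76% DMSO final). Lysed, then HTRF anti-pH2AX (S139) cryptate and anti-H2AX-d2 antibodies, 24 hr room temperature; 665/620 nm emission read.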
A short description of assay [10]: qHTS assay to identify small molecule agonists of the hypoxia (HIF-1) signaling pathway (AID 1224846; active = well fitted activation curve with a large enough effect in the signal ratio in the repeat runs, not every such curve was filed as active; the % refers to the signal ratio). The gist of the method:
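Compounds added to ME-180 cells carrying hypoxia-response-element beta-lactamase reporter (0.5% dialyzed FBS, 5 h preplating), 17 h at 37C; agonist activity detected by CCF4-AM B/G FRET read-out.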

Assay [11] can be described thus: qHTS assay to identify small molecule agonists of H2AX - cell viability counter screen (AID 1224847; calls by dose curve; also: top concentration of the series differs between compounds; nearly all actives have a fitted effect of over 30% in size). The gist of the method: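 After overnight plating of 1000 CHO-K1 cells per well, a 15-concentration compound series was applied for 3 hr at 37C. Luminescence from CellTiter-Glo, read following 30 min at room temperature, reflected cell viability.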
Assay [12] can be described thus: qHTS assay to identify small molecule antagonists of the estrogen related receptor (ERR) signaling pathway from Tox21 library (AID 1224848). Also: nearly all actives have a fitted effect of over 50% in size. Also: potency is read from the fitted curve at half-maximal effect. The gist of the method:
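Compounds dissolved in DMSO are pin-transferred onto ERR reporter cells (2,000 per well) that have settled for 6 h at 37 C. Plates then incubate 18 h at 37 C before ONE-Glo luciferase reagent and a luminescence read 30 min later.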

Assay [13] can be described thus: qHTS RealTime-Glo MT Cell Viability Assay in HepG2 cells - 24 hour (AID 1224867). Also: nearly all actives have a fitted effect of over 50% in size. The gist of the method:
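Luminescence read-out: viable HepG2 cells reduce a prosubstrate to a NanoLuc substrate, giving a signal proportional to live cell number. Reads taken at 0, 8, 16, 24, 32 and 40 h of compound exposure at 37 C.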

The nature of assay [14]: qHTS RealTime-Glo MT Cell Viability Assay in HEK293 cells - 32 hour (AID 1224868). Also: nearly all actives have a fitted effect of over 50% in size. Also: potency is read from the fitted curve at half-maximal effect. The gist of the method:
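Nonlytic real-time viability readout: viable cells convert prosubstrate to NanoLuc substrate, giving luminescence proportional to live cell number. HEK293, 600 cells/well, compound added after 5 h, continuous culture at 37 C.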

Assay [15] in a line: A CellTox Green Cytotoxicity Assay to monitor cytotoxicity in HEK293 cells - 0 hour (AID 1224869). Also: nearly all actives have a fitted effect of over 50% in size. The gist of the method:
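Fluorescence from a DNA-binding dye excluded by viable cells was measured repeatedly in the same HEK293 wells (600 cells/well) during continuous compound exposure at 37 C. Each assay gives one read point: 0, 8, 16, 24, 32 or 40 h.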

Assay [16] deals with Nuclear receptor subfamily 1 group I member 3 (Homo sapiens) (UniProt Q14994). Put plainly: qHTS assay to identify small molecule antagonists of the constitutive androstane receptor (CAR) signaling pathway (AID 1224838).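 Also: HepG2 cells stably expressing hCAR with CYP2B6 luciferase reporter stimulated by CITCO; nearly all actives have a fitted effect of over 40% in size.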 The gist of the method: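 Antagonism measured as luciferase signal (ONE-Glo, 30 min, room temperature) in CAR-stimulated cells: HepG2-CYP2B6-hCAR double-stable line exposed 24 hr at 37 C to compound in a 15-point series plus 50 nM CITCO.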

The nature of assay [17]: qHTS assay to identify small molecule antagonists of the estrogen related receptor signaling pathway with the pleiotropic PPARgamma coactivator (PGC) from Tox21 10K library - cell viability counter screen (AID 1224840; active = well fitted cell-killing curve with a large enough effect in the repeat runs, not every such curve was filed as active; also: nearly all actives have a fitted effect of over 40% in size). The gist of the method: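 Counter-screen for cytotoxicity: after 17.5 h compound exposure at 37 C, CellTiter-Fluor reagent added to PGC/ERR cells for 30 min and fluorescence read. Cells were seeded at 2,000 per well 6 h before dosing.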

The nature of assay [18]: qHTS assay to identify small molecule agonists of the estrogen related receptor (ERR) signaling pathway from Tox21 library (AID 1224849; calls by dose curve; also: nearly all actives have a fitted effect of over 15% in size). Particulars: ERR reporter cell line, ONE-Glo luciferase, 18 h; at 92.4 µM (top of the series) unless noted. The gist of the method: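 Luminescent agonist read-out (One-Glo, 30-minute room-temperature incubation) following 18-hour compound treatment at 37 C of the ERR cell line, which had been plated 6 hours before dosing.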

Assay [19] concerns the target Thyrotropin receptor (Homo sapiens) (UniProt P16473). Put plainly: qHTS assay to identify small molecule agonists of the thyroid stimulating hormone receptor (TSHR) signaling pathway (AID 1224843; calls by dose curve; also: nearly all actives have a fitted effect of over 45% in size). The gist of the method: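 HEK293/TSHR, 800 cells/well; cpd 30 min RT; add cAMP-d2 + anti-cAMP-cryptate, 1 h RT; fluorescence read on plate reader. 15-pt titration, n=3.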

Molecules are shown by their SMILES. Unmarked numbers belong to inactive results. Inconclusive results are not listed. Activity calls are given as the source filed them. Unless noted, calls follow the shape of the dose curve; as a rule, active = well fitted curve in the direction sought with a large enough effect in the repeat runs; inconclusive = weak or mixed curves; inactive = no such curve, though single readings can be large; an effect the other way counts as inactive or inconclusive.
% is scaled to controls: 0 for no effect and ±100 for the full control effect.

Thyrotropin receptor (Homo sapiens), sequence (P16473 whole entry, looked up): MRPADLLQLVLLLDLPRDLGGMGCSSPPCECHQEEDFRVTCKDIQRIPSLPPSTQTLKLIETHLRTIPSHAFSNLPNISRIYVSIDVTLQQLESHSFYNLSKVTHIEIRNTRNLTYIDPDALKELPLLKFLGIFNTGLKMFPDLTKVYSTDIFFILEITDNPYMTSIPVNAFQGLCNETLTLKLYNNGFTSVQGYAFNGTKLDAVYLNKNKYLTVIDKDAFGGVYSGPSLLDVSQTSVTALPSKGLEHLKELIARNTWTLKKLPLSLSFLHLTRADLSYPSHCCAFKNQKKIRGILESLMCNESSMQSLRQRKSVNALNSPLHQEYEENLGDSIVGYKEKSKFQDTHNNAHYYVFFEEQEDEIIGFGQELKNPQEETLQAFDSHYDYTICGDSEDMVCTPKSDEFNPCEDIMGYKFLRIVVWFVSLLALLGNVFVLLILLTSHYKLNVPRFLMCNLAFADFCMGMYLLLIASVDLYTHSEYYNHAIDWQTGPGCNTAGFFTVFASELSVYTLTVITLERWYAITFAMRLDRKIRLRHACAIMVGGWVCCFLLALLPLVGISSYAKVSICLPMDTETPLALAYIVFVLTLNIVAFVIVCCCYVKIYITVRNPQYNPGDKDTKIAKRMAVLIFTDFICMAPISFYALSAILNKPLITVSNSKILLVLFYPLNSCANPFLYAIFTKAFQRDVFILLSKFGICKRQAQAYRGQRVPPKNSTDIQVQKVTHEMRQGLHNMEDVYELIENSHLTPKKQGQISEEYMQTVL
Luciferin 4-monooxygenase (Photinus pyralis), sequence (P08659 whole entry, looked up): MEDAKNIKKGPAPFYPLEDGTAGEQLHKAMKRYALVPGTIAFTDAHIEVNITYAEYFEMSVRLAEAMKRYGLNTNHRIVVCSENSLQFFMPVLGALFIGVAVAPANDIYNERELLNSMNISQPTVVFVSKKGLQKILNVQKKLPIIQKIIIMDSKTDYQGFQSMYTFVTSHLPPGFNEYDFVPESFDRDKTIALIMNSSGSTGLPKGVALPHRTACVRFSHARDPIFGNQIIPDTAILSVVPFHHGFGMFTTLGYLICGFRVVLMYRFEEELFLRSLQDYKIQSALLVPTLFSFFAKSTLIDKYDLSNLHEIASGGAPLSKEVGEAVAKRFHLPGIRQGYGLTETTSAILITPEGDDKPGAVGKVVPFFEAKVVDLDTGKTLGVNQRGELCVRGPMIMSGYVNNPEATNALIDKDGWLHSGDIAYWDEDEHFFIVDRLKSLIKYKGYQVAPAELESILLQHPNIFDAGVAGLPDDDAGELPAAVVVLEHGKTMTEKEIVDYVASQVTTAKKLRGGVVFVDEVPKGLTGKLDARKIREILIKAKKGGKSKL
Nuclear receptor subfamily 1 group I member 3 (Homo sapiens), sequence (Q14994 whole entry, looked up): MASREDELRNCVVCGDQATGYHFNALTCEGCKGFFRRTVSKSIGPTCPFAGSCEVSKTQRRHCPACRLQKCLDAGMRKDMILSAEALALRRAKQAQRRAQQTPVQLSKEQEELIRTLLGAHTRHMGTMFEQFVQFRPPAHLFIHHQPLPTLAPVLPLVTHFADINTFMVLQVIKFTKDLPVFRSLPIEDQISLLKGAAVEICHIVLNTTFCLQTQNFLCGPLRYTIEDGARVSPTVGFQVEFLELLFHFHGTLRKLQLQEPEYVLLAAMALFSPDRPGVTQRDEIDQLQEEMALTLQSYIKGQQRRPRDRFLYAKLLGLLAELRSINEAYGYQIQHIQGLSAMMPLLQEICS

On to `Cc1ccc(Nc2nccc(N(C)c3ccc4c(C)n(C)nc4c3)n2)cc1S(N)(=O)=O`, for which the Potency is 29.8 µM (active) in assay [1]; 30.9 µM (active) in [2]; 4.73 µM (active) in [5]; 23.7 µM (active) in assay [6]; 11.9 µM (active) in assay [12]; 1.2 µM (active) in [14]. The Potency result in assay [3], in assay [4], in assay [7], in [8], in assay [9] and in assay [11] was “inactive” throughout. Further, the Potency result in assay [13] and in assay [15] was “inactive” in each case. The result in [10] was inactive.
For `O=C(C(=O)c1ccccc1)c1ccccc1`, the Potency result in assay [1], in assay [2], in [3], in assay [4], in assay [16] and in assay [17] was “inactive” throughout. Moreover, the Potency entry in [6], in [7], in [8], in assay [11], in [12] and in [13] was “inactive” each time. Further, the Potency entry in [14] and in assay [15] was “inactive” each time. Further, in assay [10], the call was inactive. Also, the activity change, positive = activation in [18] is 5.83%.
For the molecule `CC(C)OCC1CO1` (configuration not stated), the Potency entry in [1], in [2], in assay [3], in [4], in assay [5] and in assay [17] was “inactive” in each case. In addition, the Potency result in [6], in assay [7], in [8], in [9], in assay [11] and in [12] was “inactive” each time. For the same molecule, the Potency result in assay [13], in [14] and in assay [15] was “inactive” each time. The outcome in assay [10] was inactive.
For the molecule `CCN(CC)CCNC(=O)c1ccc(NC(C)=O)cc1`, the Potency result in assay [1], in assay [2], in assay [3], in [4], in assay [16] and in assay [5] was “inactive” each time. The Potency result in assay [17], in assay [8], in assay [9], in [11], in assay [13] and in assay [14] was “inactive” in each case. For the same molecule, in assay [15], the Potency entry was “inactive”.
In the case of `O=C(O)c1c(O)c(-c2ccccc2)nc2ccccc12`, the Potency entry in assay [1], in assay [3], in assay [4], in assay [16], in assay [17] and in assay [19] was “inactive” each time. Also, the Potency result in [9], in assay [11], in [13] and in [14] was “inactive” each time. Moreover, the Potency in [2] was 34.7 µM (active). In addition, the call in [10] was inactive.
Take `CCCCCCCCCCCC[N+](C)(C)CC(=O)[O-]`: the Potency entry in [1], in assay [2], in assay [3], in [4], in assay [5] and in assay [17] was “inactive” throughout. The Potency entry in assay [19], in [8], in [9], in assay [13], in [14] and in [15] was “inactive” in each case. For the same molecule, the result in [10] was inactive.
Regarding `CC(C)C(OC(=O)c1ccccc1)C(C)(C)COC(=O)c1ccccc1` (configuration not stated), the Potency entry in assay [1], in assay [2], in [3], in assay [4], in assay [16] and in assay [17] was “inactive” in each case. Moreover, the Potency result in assay [8], in [9], in assay [13], in [14] and in assay [15] was “inactive” each time. Moreover, the outcome in assay [10] was inactive.
In the case of `COCc1c(C(C)C)nc(C(C)C)c(/C=C/[C@@H](O)C[C@@H](O)CC(=O)O)c1-c1ccc(F)cc1`, the Potency result in assay [1], in assay [2], in [3], in assay [4], in assay [5] and in assay [17] was “inactive” each time. Further, the Potency entry in assay [19], in assay [8], in assay [9] and in assay [15] was “inactive” throughout.
